14 targets from the supplement of paper PMC10849652 can be followed below.

Of roughly 7,900 targets only a part is listed; those with a hit were picked by preference. About 0.6% of all pairs of compound and target were hits. Unmarked numbers belong to inactive results.

Common to all, as to test: log2 fold change, soluble protein after heating vs DMSO (PISA); higher = thermal stabilisation; K562 cells, 10 uM, 30 min; active = over 0.2 and 3.5 SD of the protein, either way, in both replicates (recomputed)
Compound in experiment [1]: CC1=NC(=CC=C1)C2=C(N=C(N2)C(C)(C)C)C3=CC4=NC=CN=C4C=C3
In outline:
(§1)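 Soluble protein was quantified by TMTpro 16plex LC-MS/MS after channel sums were equalised. It was obtained as the supernatant after 21,000xg for 90 min from pooled aliquots of K562 cells (2×10^6 cells/mL, 10 μM compound, 30 min) heated for 3 min across 48°C-58°C and extracted in PBS with 0.5% NP-40 at 4°C. Thermal stability values are relative to control samples and come from duplicates. They are given as log2 fold changes.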

Compound in the next experiment: CCCCN(Cc1ccc(C(=O)NO)cc1)C(=O)Nc1ccccc1 [Nexturastat A]
The method in brief:
as §1

Compound in a further experiment: CCCS(=O)(=O)Nc1ccc(F)c(C(=O)c2c[nH]c3ncc(-c4ccc(Cl)cc4)cc23)c1F [vemurafenib]
In outline:
as §1

Compound in experiment [2]: CCCc1cc(C)[nH]c(=O)c1CNC(=O)c1cc(-c2ccnc(N3CCN(C)CC3)c2)cc2c1cnn2C(C)C
The method in brief:
as §1

Compound in the next experiment: CCN(CCCOc1ccc2c(Nc3cc(CC(=O)Nc4cccc(F)c4)[nH]n3)ncnc2c1)CCOP(=O)(O)O [barasertib]
The method in brief:
as §1

Compound in experiment [3]: CC[C@@H]1C(=O)N(C)c2cnc(Nc3ccc(C(=O)NC4CCN(C)CC4)cc3OC)nc2N1C1CCCC1
The method in brief: as §1

Compound in experiment [4]: CC[C@H](C)N1C=C(C2=C(C=C(C=C21)C3=CN=C(C=C3)N4CCNCC4)C(=O)NCC5=C(C=C(NC5=O)C)C)C
In outline:
as §1

Compound in the next experiment: CC[C@H](C)[C@@H](C(=O)N[C@@H]([C@@H](C)O)C(=O)N[C@@H](CC(C)C)C(=O)[C@]1(CO1)C)NC(=O)[C@H]([C@@H](C)CC)N(C)C(=O)C [epoxomicin]
In outline:
as §1

Compound in experiment [5]: CN(C)CC(=O)Nc1ccc2[nH]c(=O)c3ccccc3c2c1
The method in brief:
as §1

Compound in another experiment: CN(CCOC1=CC=C(C=C1)C[C@H]2C(=O)NC(=O)S2)C3=CC=CC=N3 (racemic) [rosiglitazone]
The method in brief: as §1

Compound in experiment [6]: CN1C2=C(C3=C1C(=O)N(N=C3)CC4=CC(=CC=C4)N)SC(=C2)S(=O)C
The method in brief: as §1

Compound in experiment [7]: CC1=C(C=C(C=C1)NC(=O)C2=CC(=CC=C2)C(C)(C)C#N)NC3=CC4=C(C=C3)N=CN(C4=O)C
In outline: as §1

Compound in experiment [8]: CC1=CC=C(C=C1)SC2=C3C=C(SC3=CN=C2)C(=O)N
The method in brief: as §1

Compound in experiment [9]: CCCS(=O)(=O)Nc1ccc(F)c(C(=O)c2c[nH]c3ncc(Cl)cc23)c1F
In outline: as §1

Compound in the next experiment: CCN(CC)Cc1ccc2cc(COC(=O)Nc3ccc(C(=O)NO)cc3)ccc2c1 [givinostat]
In outline: as §1

Compound in another experiment: CC[C@@H]1C(=O)N(C)c2cnc(Nc3ccc(C(=O)N[C@H]4CC[C@H](N5CCN(CC6CC6)CC5)CC4)cc3OC)nc2N1C(C)C [volasertib]
In outline: as §1

Compound in experiment [10]: CCn1c(C(=O)N(C2CC2)C2CC2)cc2c3c(ncn3C)c(Nc3cc(C)n(C)n3)nc21
In outline: as §1

Compound in experiment [11]: CCn1cc(-c2ccnc3[nH]c(-c4cccc(CN(C)C)c4)cc23)c(-c2ccc(NC(=O)N(C)C)cc2)n1
In outline: as §1

Compound in experiment [12]: CN1CCC(CNc2ccc3ncc(-c4cccc(OC(F)(F)F)c4)n3n2)CC1
In outline: as §1

Compound in experiment [13]: CC1=C(C=C(C=C1)NC(=O)C2=CC(=CC=C2)N(C)C)NC(=O)C3=CC=C(C=C3)O
The method in brief: as §1

UniProt P51911, sequence (P51911 whole entry, looked up): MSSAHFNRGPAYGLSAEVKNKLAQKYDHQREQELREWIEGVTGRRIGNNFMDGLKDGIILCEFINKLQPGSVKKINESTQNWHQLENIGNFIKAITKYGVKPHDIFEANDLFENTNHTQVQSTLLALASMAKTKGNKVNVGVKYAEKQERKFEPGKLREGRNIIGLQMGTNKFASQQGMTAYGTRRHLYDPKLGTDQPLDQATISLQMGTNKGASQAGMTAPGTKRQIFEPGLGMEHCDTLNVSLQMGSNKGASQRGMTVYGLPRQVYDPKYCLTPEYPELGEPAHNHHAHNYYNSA
UniProt O95628, sequence (O95628 whole entry, looked up): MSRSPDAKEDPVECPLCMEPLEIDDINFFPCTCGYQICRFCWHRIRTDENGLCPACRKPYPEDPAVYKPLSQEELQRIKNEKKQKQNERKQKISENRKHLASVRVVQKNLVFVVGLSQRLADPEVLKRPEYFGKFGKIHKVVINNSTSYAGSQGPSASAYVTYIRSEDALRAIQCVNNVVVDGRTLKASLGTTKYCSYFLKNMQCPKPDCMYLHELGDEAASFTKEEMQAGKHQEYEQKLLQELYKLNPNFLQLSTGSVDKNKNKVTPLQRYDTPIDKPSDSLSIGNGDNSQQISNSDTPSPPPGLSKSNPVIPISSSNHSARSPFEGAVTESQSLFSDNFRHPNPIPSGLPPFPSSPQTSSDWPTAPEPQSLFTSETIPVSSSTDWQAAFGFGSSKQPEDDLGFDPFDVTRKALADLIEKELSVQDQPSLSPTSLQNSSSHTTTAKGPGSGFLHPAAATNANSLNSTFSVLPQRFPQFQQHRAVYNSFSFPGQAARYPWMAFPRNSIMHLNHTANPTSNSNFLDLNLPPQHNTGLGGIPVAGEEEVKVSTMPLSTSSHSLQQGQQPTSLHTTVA
UniProt A8MTT3, sequence (A8MTT3 whole entry, looked up): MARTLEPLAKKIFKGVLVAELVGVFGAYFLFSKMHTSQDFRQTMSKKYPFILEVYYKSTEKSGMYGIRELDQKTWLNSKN
UniProt P33552, sequence (P33552 whole entry, looked up): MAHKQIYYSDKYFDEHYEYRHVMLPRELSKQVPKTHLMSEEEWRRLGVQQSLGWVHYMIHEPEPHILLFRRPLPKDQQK
UniProt Q14194, sequence (Q14194 whole entry, looked up): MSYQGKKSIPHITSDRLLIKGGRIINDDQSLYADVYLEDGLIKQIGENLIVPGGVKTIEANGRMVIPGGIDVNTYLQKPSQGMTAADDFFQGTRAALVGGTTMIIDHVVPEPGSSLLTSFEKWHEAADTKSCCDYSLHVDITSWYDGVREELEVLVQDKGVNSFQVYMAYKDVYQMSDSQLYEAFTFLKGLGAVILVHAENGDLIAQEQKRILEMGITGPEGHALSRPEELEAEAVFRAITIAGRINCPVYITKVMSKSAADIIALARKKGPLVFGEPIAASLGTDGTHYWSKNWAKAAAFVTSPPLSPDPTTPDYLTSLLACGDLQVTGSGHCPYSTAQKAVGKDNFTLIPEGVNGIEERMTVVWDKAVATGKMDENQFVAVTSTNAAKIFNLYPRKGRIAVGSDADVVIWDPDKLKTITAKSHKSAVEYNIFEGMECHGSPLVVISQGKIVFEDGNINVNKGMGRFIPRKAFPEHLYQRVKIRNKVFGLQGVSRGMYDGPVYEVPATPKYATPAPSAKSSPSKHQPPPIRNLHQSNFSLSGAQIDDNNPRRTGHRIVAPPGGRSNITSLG
UniProt Q14677, sequence (Q14677 whole entry, looked up): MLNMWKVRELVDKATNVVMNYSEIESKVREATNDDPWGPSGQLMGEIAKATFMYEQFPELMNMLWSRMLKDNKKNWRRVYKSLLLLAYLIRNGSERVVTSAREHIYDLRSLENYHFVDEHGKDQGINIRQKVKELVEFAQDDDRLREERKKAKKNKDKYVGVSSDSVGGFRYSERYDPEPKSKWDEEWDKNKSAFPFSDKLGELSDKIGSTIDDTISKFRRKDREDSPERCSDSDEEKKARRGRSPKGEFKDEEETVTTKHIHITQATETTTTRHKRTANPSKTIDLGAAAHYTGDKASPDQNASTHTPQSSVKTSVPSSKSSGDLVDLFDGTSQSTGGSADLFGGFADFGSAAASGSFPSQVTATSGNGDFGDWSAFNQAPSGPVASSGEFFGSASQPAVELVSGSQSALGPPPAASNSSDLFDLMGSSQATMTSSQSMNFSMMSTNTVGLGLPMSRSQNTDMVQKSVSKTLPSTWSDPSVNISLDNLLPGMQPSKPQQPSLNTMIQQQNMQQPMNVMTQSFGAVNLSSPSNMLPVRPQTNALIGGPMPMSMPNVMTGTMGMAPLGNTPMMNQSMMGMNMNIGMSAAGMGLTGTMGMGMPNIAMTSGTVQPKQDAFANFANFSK
UniProt P51636, sequence (P51636 whole entry, looked up): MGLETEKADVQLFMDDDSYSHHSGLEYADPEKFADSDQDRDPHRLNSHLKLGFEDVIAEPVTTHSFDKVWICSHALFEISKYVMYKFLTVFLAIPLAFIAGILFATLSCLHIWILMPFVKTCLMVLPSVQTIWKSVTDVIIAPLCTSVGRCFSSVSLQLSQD
UniProt P30281, sequence (P30281 whole entry, looked up): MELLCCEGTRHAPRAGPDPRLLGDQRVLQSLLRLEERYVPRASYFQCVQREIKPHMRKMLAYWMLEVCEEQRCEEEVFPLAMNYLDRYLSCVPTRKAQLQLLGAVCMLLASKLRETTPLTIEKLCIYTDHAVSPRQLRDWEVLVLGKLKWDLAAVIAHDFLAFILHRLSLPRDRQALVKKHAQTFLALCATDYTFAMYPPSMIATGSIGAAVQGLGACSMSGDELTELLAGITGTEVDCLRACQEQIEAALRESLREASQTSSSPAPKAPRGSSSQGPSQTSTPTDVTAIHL
UniProt Q9H257, sequence (Q9H257 whole entry, looked up): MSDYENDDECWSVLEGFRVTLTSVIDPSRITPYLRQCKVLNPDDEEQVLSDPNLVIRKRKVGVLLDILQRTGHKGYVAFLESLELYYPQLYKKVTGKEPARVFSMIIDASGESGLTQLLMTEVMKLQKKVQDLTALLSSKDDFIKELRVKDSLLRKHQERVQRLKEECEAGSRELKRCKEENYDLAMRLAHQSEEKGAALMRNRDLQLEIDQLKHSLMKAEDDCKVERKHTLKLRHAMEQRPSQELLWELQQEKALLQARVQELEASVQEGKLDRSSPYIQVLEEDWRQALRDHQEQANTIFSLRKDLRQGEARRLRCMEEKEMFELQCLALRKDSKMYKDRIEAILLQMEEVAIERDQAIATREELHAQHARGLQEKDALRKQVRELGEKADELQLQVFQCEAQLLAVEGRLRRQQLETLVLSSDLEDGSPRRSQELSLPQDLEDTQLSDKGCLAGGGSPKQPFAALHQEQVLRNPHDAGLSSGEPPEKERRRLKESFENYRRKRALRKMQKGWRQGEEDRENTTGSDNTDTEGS
UniProt Q9UK58, sequence (Q9UK58 whole entry, looked up): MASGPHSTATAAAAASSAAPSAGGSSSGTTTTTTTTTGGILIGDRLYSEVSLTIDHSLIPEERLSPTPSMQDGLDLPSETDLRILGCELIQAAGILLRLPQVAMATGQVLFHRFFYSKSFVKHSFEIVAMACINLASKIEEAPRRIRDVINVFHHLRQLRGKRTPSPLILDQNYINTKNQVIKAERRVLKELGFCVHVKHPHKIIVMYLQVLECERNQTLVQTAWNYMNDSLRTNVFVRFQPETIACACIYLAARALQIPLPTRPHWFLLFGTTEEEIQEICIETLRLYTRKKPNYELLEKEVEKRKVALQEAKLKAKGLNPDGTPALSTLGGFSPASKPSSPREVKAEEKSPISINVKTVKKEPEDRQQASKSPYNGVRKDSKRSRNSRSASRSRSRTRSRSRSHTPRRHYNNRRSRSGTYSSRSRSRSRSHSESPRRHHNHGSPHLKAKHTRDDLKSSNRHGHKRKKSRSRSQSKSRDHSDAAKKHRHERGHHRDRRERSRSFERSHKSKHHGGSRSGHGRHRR
UniProt O14936, sequence (O14936 whole entry, looked up): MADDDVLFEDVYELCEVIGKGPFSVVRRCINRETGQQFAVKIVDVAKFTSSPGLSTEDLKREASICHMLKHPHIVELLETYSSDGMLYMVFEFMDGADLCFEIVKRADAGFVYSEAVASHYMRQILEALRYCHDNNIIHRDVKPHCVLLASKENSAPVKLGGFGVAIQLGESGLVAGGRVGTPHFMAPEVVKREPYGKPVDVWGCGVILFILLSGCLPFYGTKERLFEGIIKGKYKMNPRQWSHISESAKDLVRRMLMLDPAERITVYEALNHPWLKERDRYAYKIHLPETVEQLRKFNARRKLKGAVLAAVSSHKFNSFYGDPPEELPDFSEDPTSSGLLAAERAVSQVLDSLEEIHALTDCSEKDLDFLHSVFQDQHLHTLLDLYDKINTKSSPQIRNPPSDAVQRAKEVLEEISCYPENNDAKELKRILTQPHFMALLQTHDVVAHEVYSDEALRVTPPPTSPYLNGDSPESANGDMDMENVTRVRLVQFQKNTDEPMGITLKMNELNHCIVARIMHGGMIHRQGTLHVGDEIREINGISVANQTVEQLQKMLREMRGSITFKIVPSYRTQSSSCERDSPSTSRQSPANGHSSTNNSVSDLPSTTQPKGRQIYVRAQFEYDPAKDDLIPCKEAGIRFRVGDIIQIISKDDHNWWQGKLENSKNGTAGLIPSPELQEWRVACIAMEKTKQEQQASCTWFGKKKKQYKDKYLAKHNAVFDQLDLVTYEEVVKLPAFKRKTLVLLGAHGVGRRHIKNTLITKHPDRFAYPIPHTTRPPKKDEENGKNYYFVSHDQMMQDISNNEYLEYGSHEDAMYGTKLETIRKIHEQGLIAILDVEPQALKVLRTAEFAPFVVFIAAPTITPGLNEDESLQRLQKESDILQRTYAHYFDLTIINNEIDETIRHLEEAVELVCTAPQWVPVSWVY
UniProt Q96GV9, sequence (Q96GV9 whole entry, looked up): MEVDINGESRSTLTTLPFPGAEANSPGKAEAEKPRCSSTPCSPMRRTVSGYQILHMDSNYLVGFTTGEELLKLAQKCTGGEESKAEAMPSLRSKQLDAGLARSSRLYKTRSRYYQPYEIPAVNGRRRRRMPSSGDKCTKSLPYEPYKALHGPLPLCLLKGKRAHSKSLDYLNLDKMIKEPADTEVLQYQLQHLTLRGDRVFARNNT

For the target CLINT1 (UniProt Q14677), the log2 fold change is -0.007 in experiment [1]; 0.259 in the experiment with Nexturastat A; 0.051 with vemurafenib; -0.017 in experiment [2]; 0.017 in the experiment with barasertib; -0.022 in [3]. The log2 fold change in [4] is 0.021; with epoxomicin, -0.035; in experiment [5], -0.075; with rosiglitazone, 0.003; in experiment [6], -0.218.

For the target CAV2 (UniProt P51636), the log2 fold change in experiment [7] was -0.164; in experiment [8] it was -0.018; in experiment [1] it was 0.078; in [9] it was 0.087; in [2], 0.001; in the experiment with givinostat, 0.137. Besides, the log2 fold change is 0.175 with barasertib; -0.098 with volasertib; -0.032 in experiment [4]; -0.059 in [10]; -0.036 in [11]; -0.076 in the experiment with rosiglitazone. In addition, the log2 fold change in experiment [6] was 0.01; in experiment [12], 0.074.

As for CCND3 (UniProt P30281), the log2 fold change in experiment [13] was 0.046; in [8] it was 0.063; with Nexturastat A it was -0.004; in the experiment with vemurafenib, -0.077; in [9], -0.028; in experiment [2], -0.062. Moreover, the log2 fold change in the experiment with givinostat was 0.021; with barasertib, 0.079; in experiment [3], -0.085; with volasertib, 0.102; with epoxomicin it was 0.363 (active); in experiment [10], -0.003. Moreover, the log2 fold change in [11] is -0.021; in experiment [5], -0.022; in the experiment with rosiglitazone, -0.025; in [6], 0.063; in experiment [12] it was -0.175.

On to CASK (UniProt O14936), for which the log2 fold change in experiment [1] was -0.091; with givinostat, -0.06; in experiment [10], -0.086; in [6], 0.014.

For the target C5orf30 (UniProt Q96GV9), the log2 fold change is -0.126 in [8]; -0.186 with Nexturastat A; 0.103 in experiment [9]; 0.001 in the experiment with volasertib; 0.165 with epoxomicin.

As to CRMP1 isoform 2 (UniProt Q14194), the log2 fold change in experiment [7] was 0.089; in the experiment with vemurafenib, -0.026; with givinostat it was -0.19; with barasertib it was 0.035; in [4] it was 0.2; in experiment [10], -0.303. Moreover, the log2 fold change is -0.198 in [11]; -0.072 in experiment [5]; 0.047 with rosiglitazone; -0.25 in experiment [6]; 0.038 in [12].

Consider CARD9 (UniProt Q9H257), for which the log2 fold change in experiment [13] was -0.15; in experiment [1] it was 0.052; with givinostat, -0.106; in experiment [10], -0.103.

For the target CNOT4 isoform 9 (UniProt O95628), the log2 fold change in experiment [13] was -0.034; in experiment [8], 0.003; in [1], 0.017; with vemurafenib, -0.059; in [9], 0.006; in experiment [2], -0.171. Moreover, the log2 fold change was 0.053 in the experiment with givinostat; 0.015 in the experiment with barasertib; 0.198 in experiment [3]; -0.006 in the experiment with volasertib; -0.046 in experiment [4]; 0.017 in experiment [10]. The log2 fold change in experiment [11] was -0.095; in experiment [5], 0.046; with rosiglitazone, -0.022; in [6] it was -0.105; in [12], 0.072.

For the target CKS2 (UniProt P33552), the log2 fold change was -0.031 in [8]; 0.039 in [9]; -0.077 in experiment [2]; 0.045 in the experiment with barasertib; 0.01 in experiment [3]; -0.044 with volasertib. Besides, the log2 fold change was 0.029 in experiment [4]; -0.23 in [11]; 0.028 with rosiglitazone; 0.023 in experiment [6]; 0.594 (active) in [12].

For CA1 (UniProt E5RIF9), the log2 fold change with Nexturastat A is -0.413; with vemurafenib, -0.383; with barasertib, -0.004; with epoxomicin, 0.132; in experiment [5] it was -0.037; with rosiglitazone, -0.083. For the same target, in [6], the log2 fold change was -0.056.

For the target CCNL1 (UniProt Q9UK58), the log2 fold change in experiment [2] was -0.317; with givinostat, 0.156; in [10], -0.078.

For CEBPZOS (UniProt A8MTT3), the log2 fold change in [13] is -0.015; in experiment [8], 0.027; in experiment [1], -0.016; in the experiment with vemurafenib, 0.065; in experiment [9] it was 0.132; in experiment [2], -0.069. Besides, the log2 fold change was -0.029 with givinostat; 0.059 in the experiment with barasertib; 0.002 in experiment [3]; -0.035 with volasertib; -0.038 in experiment [4]; 0.057 in experiment [10]. The log2 fold change in experiment [11] was 0.013; in experiment [5], -0.001; in the experiment with rosiglitazone, 0.101; in experiment [6] it was -0.103; in [12], -0.015.

Take CLCN5 isoform 2 (UniProt P51795): the log2 fold change in experiment [13] is 0.052; in [1], -0.016; in the experiment with vemurafenib, 0.029; with givinostat, 0.022; in experiment [3], -0.299; in experiment [4], 0.151. The log2 fold change in experiment [10] was 0.002; in experiment [11], 0.172; in experiment [5], 0.046; in experiment [6] it was 0.098; in experiment [12] it was -0.267.

Take CNN1 (UniProt P51911): the log2 fold change in experiment [7] is -0.068; in [8] it was -0.1; with Nexturastat A it was -0.029; in the experiment with vemurafenib it was 0.056; in [9] it was -0.042; in experiment [2] it was -0.012. Moreover, the log2 fold change in experiment [3] was -0.049; with volasertib, -0.066; in experiment [4] it was -0.066; with epoxomicin it was -0.015; in experiment [11], -0.403; in experiment [5], -0.007. The log2 fold change in [12] was -0.192.
